Screens (PubChem)
CYP2C9 inh: blocks human cytochrome P450 2C9 | P11712 | CYP2C9 Supersomes, luciferin-H conversion, luminescence | inhibition, % at 5 µM | 96,000 tested, 20% active | AID 777;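 active means blocking of liver enzyme CYP2C9 beyond about 50% at 5 µM, limit read from the data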
Target sequence (P11712 whole entry, looked up): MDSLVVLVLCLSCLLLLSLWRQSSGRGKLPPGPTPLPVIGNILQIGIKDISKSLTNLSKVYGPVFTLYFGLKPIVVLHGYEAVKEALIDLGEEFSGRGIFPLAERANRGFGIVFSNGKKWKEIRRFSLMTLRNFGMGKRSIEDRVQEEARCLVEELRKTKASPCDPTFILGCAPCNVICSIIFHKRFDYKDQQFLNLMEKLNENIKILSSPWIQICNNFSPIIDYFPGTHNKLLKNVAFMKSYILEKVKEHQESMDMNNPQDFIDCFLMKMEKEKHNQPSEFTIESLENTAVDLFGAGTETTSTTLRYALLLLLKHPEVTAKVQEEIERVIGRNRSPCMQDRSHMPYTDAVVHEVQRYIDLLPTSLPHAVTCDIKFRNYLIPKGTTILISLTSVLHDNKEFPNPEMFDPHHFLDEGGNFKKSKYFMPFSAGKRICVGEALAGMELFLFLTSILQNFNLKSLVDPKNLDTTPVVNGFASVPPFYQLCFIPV
CYP2C19 activ: cytochrome P450 2C19 (human) activation | P33261 | recombinant CYP2C19, luciferin-H EGE luminescence; hits give high values; 0 = fully inhibited enzyme, 1 = untreated enzyme | activation factor at 5 µM | 96,000 tested, under 10 active;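 active means activation factor of at least 2 at 5 µM in the primary screen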;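 further: 0 = wells with 2.5 mM tranylcypromine and 1 = vehicle-only wells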
PLAP activator: activates human placental alkaline phosphatase. P05187. purified PLAP enzyme, luminescent substrate read-out; hits give high values. activation fold at 20 µM. 96,000 tested, 1.2% active; in the data active means activation fold above about 2
CYP2C19 inhib: blocks human cytochrome P450 2C19; inhibition, % at 5 µM; AID 778; 96,000 tested, 21% active; CYP2C19 Supersomes, luciferin-H EGE luminescence, 30 min; P33261;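 active means CYP2C19 inhibition above a set limit at 5 µM in the primary screen, cut at about 50% in these data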;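 further: plate controls were negative control wells for no effect and 2.5 mM tranylcypromine positive control for full effect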
CYP2C9 activ: increases human cytochrome P450 2C9 activity | P11712 | 96,000 tested, 1.4% active | activation factor at 5 µM | recombinant CYP2C9, luciferin-H conversion, luminescence; hits give high values; factor 1 = untreated enzyme, 0 = blocked;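 active means activation factor of 2 or more for CYP2C9 at a 5 µM dose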;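 further: 0 = sulfaphenazole-blocked wells and 1 = vehicle-only wells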
Active calls of the source: *. Only some compounds are listed: those with a hit (about 31% of all), similar ones and a draw of the others.

SMILES	CYP2C9 inh	CYP2C19 activ	PLAP activator	CYP2C19 inhib	CYP2C9 activ
C=C1C(C(=O)N2CCOCC2)C1C(=O)N1CCOCC1 (stereo not given)	4	1	1.6	-2	1
O=C1CN(C(=O)COc2ncnc3ccccc23)c2ccccc2N1	17	0.9	1.4	7	0.8
O=c1oc2ccccc2c2c1SC(C(F)(F)F)C2 (stereo not given)	24	0.6	1.1	41	0.8
COC(=O)c1ccc(OCC(O)Cn2nnc3ccccc32)cc1 (stereo not given)	82*	0.2	1	81*	0.2
O=c1oc(-c2ccc(F)cc2)nc2ccsc12	8	0.9	0.9	13	0.9
Cc1cc(C)cc(NC2=CC(=O)CC(c3ccco3)C2)c1 (stereo not given)	-22	1	0.9	-1	1.2
Cc1ccc2[nH]c3c(c2c1)CCc1cn[nH]c1-3	88*	0.3	1	70*	0.1
CCCOc1c(OC)cccc1C1CC(=O)Nc2cc3c(cc21)OCCO3 (stereo not given)	68*	0.6	1	44	0.3
CCc1ccc2c(c1)C(c1cccs1)=NNC(c1cccnc1)=N2	40	0.7	1.1	33	0.6
c1ccc(-c2nc(N3CCN(c4ccccc4)CC3)nc(-n3ccnc3)n2)cc1	66*	0.5	0.9	52*	0.3
CC(C)n1nnnc1C(c1ccc(F)cc1)N1CCN(C2CCCC2)CC1 (stereo not given)	-10	1	1.8	2	1.1
O=C(OCCN1C(=O)c2ccccc2C1=O)c1cc2ccccc2o1	20	0.7	1	32	0.8
Cc1ccc(S(=O)(=O)Nc2ccc(N3CCOCC3)cc2)cc1	94*	0	0.9	96*	0.1
CCN(CC)C(=O)C1=C(C)Nc2nnnn2C1c1cccnc1 (stereo not given)	3	1.1	0.9	-11	1
O=C(Cn1c(=O)oc2cc(S(=O)(=O)N3CCCC3)ccc21)Nc1ccc(C(F)(F)F)cc1	27	1	1	-2	0.7
CCCOc1ccc(C(=O)CCNc2ccc(C)c(Cl)c2)cc1	20	0.4	1	60*	0.8
Cc1cc(C)cc(-n2nnnc2-c2cn(C)nc2C(F)(F)F)c1	20	0.3	0.9	75*	0.8
O=C(COC(=O)C1COc2ccccc2O1)NC(=O)NC1CCCCC1 (stereo not given)	14	1	0.8	2	0.9
CCOC(=O)N1CCC(Nc2ncnc3c2cnn3-c2ccc(Cl)cc2)CC1	6	0.9	0.9	11	0.9
COCCNC(=O)COc1cc(=O)n(C)c2ccccc12	-9	1.1	1	-10	1.1
CCc1ccc(CN2CCN(S(=O)(=O)Cc3ccccc3)CC2)cc1	1	0.8	0.9	18	1
N#CC(c1nc2ccccc2nc1N1CCCC1)S(=O)(=O)c1ccccc1 (stereo not given)	41	0.7	1.4	28	0.6
c1cncc(-c2noc(CC3CCCCC3)n2)c1	-9	0.2	0.8	80*	1.1
CC(C)(C)C(=O)NC(NC(=S)Nc1sc2c(c1C#N)CCCC2)C(Cl)(Cl)Cl (stereo not given)	29	1.1	1	-12	0.7
Cn1c(SCC(=O)NCC2CCCO2)nnc1-c1ccc(S(=O)(=O)N2CCCC2)cc1 (stereo not given)	-9	1.1	1.1	-13	1.1
SMILES	CYP2C9 inh	CYP2C19 activ	PLAP activator	CYP2C19 inhib	CYP2C9 activ
COc1cccc(Cn2cccc(NC(=O)Nc3ccc(C#N)cc3)c2=O)c1	2	0.9	0.9	6	1
NNC(=O)c1nnn(-c2nonc2N)c1-c1cccs1	6	0.7	1	30	0.9
CN(C)c1ccc(C(=O)OCC(=O)NC2CCCCC2)cc1	13	0.1	1	88*	0.9
COc1ccc(CN/C(C)=C(/C#N)C(N)=O)cc1OC	6	0.9	0.9	12	0.9
CC(C)C(NS(=O)(=O)c1cccc2nsnc12)C(=O)NCc1ccc2c(c1)OCO2 (stereo not given)	59*	0.6	0.9	44	0.4
c1ccc(-c2noc(-c3ccc4c(c3)OCO4)n2)nc1	92*	0.2	0.9	79*	0.1
CCCC(C(=O)NC1CCCC1)N(CCCN1CCOCC1)C(=O)c1snc(C(N)=O)c1N (stereo not given)	2	0.9	1.6	7	1
O=C(C1CC(c2ccc(F)cc2)=NO1)N1CCN(Cc2ccccc2)CC1 (stereo not given)	17	0.8	1.1	22	0.8
COCCCNC(=O)CSc1nc2ccccc2c(=O)n1CCCC(=O)NCC1CCCO1 (stereo not given)	46	0.8	1.2	20	0.5
CCOC(=O)c1ccccc1NC(=O)CN(c1ccccc1OC)S(C)(=O)=O	50	0.5	1.3	49	0.5
CNC(=O)CN(c1cc(C)ccc1C)S(C)(=O)=O	10	0.8	0.9	21	0.9
CCOC(=O)c1c(NC(=O)CSc2nnc(-c3cccnc3)o2)sc(C(C)=O)c1C	65*	0.9	1.1	14	0.3
COc1ccc(OC)c(C2=NO[C@@H]3C(=O)N(c4cc(Cl)ccc4OC)C(=O)[C@H]23)c1	23	0.4	1.7	62*	0.8
CC(C(=O)N1CCc2ccccc21)n1cccc1 (stereo not given)	-4	0.2	0.9	82*	1
Cc1[nH]c2ccccc2c1C(=O)COC(=O)C1CC(=O)N(Cc2ccco2)C1 (stereo not given)	11	0.4	1.4	56*	0.9
COc1ccc(-c2ccc(C#N)c(SCC(=O)OCc3ccccc3)n2)cc1OC	92*	0.8	0.9	22	0.1
COc1ccc(-n2c(=O)c3ccccc3n(Cc3ccc(F)cc3)c2=O)cc1OC	-6	0.9	1.2	8	1.1
COc1ccc(N(CC(=O)NCc2cccs2)S(=O)(=O)c2cccnc2)cc1	64*	0.2	1.3	84*	0.4
CCN(CC)S(=O)(=O)c1cccc(-c2nnc(SCCCC(=O)c3ccc(F)cc3)o2)c1	87*	0	1.6	95*	0.1
Cc1cccc(NC(=O)CN2C(=O)COc3ccc(Cl)cc32)c1	18	0.3	0.7	72*	0.8
O=C(OCn1ncc(Cl)c(Cl)c1=O)c1ccccc1Cl	-17	0.2	0.9	78*	1.2
Cc1[nH]c2ccccc2c1Cc1nnc(SCC(N)=O)o1	-45	1	1.2	-2	1.5
CC(C)=CCSc1nnc([C@@H](NC(=O)OC(C)(C)C)C(C)C)o1	44	0.4	1.9	55*	0.6
CCOC(=O)c1cc2c(s1)-c1ccccc1CC2	-8	0.9	1	5	1.1
CCOC(=O)C(CC(C)C)CP(=O)(O)CNC(=O)OCc1ccccc1 (stereo not given)	10	1	1.6	-1	0.9
SMILES	CYP2C9 inh	CYP2C19 activ	PLAP activator	CYP2C19 inhib	CYP2C9 activ
Cc1c(C(=O)NCc2cccnc2)oc2c1C(=O)CC(C)(C)C2	56*	0.2	1.3	80*	0.4
CCCc1n[nH]c2c1/C(=N\O)CCC2	-4	1	1	4	1
CC(=O)c1c(C)oc2ccc(NS(=O)(=O)c3ccc(O)c(C(=O)O)c3)cc12	89*	0.5	0.9	52*	0.1
Cc1ccc(OCCn2cc(Br)c(=O)[nH]c2=O)cc1	2	0.9	1.1	11	1
Cc1ccc(C2=[N+]([O-])C(C)N(O)C2(C)C)o1 (stereo not given)	3	0.9	1.5	8	1
Cc1ccc(-c2nnc(N(C)C(=O)c3cccnc3)s2)cc1	86*	0.3	1.3	67*	0.1
